Assay results as given in PubChem BioAssay (NCI).
About 83,000 compounds went through this panel and 20% of them were active in at least one assay; those are over-represented in the sample as a whole.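 Method: cells in 96-well plates; compound added at one concentration; 48 h incubation; percent growth measured; values under 10 scored active.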 A number with no mark means an inactive call. The source made the active and inactive calls.

Columns and labels:
Test in all cases: NCI-60 one-dose screen, 48 h (100 = growth as untreated, 0 = no growth, -100 = all killed)
Details in all cases: 10 µM unless noted
SR leukemia = system: SR leukemia
RPMI-8226 leukemia = system: RPMI-8226 leukemia
OVCAR-8 ovarian = system: OVCAR-8 ovarian
OVCAR-5 ovarian = system: OVCAR-5 ovarian
OVCAR-4 ovarian = system: OVCAR-4 ovarian
SK-OV-3 ovarian = system: SK-OV-3 ovarian
IGROV1 ovarian = system: IGROV1 ovarian
OVCAR-3 ovarian = system: OVCAR-3 ovarian
HS 578T breast = system: HS 578T breast
NCI/ADR-RES ovarian = system: NCI/ADR-RES ovarian

Structure (SMILES) | growth (SR leukemia) | growth (RPMI-8226 leukemia) | growth (OVCAR-8 ovarian) | growth (OVCAR-5 ovarian) | growth (OVCAR-4 ovarian) | growth (SK-OV-3 ovarian) | growth (IGROV1 ovarian) | growth (OVCAR-3 ovarian) | growth (HS 578T breast) | growth (NCI/ADR-RES ovarian)
O=C(O)c1cccc2cccc(-c3c4ccc(=O)c(O)c-4oc4c(O)c(O)ccc34)c12 | 83.6% | 123% | 100% | 97.5% | 97.4% | 90.1% | 101% | 93.5% | 99.5% | 96.7%
Cn1c(-c2ccccc2)c(/C=C/C2=[N+](C)c3ccccc3C2(C)C)c2ccccc21 | 9.26% (active) | -1.71% (active) | 2.16% (active) | 33.9% | 12.2% | -9.3% (active) | 33.9% | 6.26% (active) | 11% | 86.8%
CCOc1ccc2c(c1)/C(=C\C=C\C1CC(C)C3CC(OCC)CCC3N1CC)CC(C)N2CC (stereo not given) | -47.6% (active) | -52.2% (active) | 6.8% (active) | 33.6% | 15.4% | 14.9% | 32.4% | 8.69% (active) | 63.6% | 60.8%
CC1(C)OCC(COC(c2ccccc2)(c2ccccc2)c2ccccc2)O1 (stereo not given) | 93.6% | 105% | 98.4% | 98.1% | 96% | 112% | 108% | 102% | 103% | 103%
O=S(=O)(O)c1cnccn1 | 110% | 104% | 107% | 96.6% | 113% | 89.6% | 105% | 103% | 112% | 102%
O=C1CSC(=S)N1Cc1cccnc1 | -10.3% (active) | 9.56% (active) | 53.8% | 106% | 91.7% | 106% | 114% | 99.2% | 114% | 106%
O=C1C(=O)c2cccnc2-c2ncccc21 | -45.5% (active) | -29.7% (active) | -33% (active) | -57.6% (active) | -100% (active) | -32.8% (active) | -53.8% (active) | -100% (active) | -47.5% (active) | -96.3% (active)
NC(CS/C(Cl)=C/Cl)C(=O)O (stereo not given) | 96% | 36.2% | 64.6% | 99.8% | 101% | 94% | 96.4% | 102% | 104% | 86.2%
O=C(c1ccccc1)N(CCCl)C(=O)N(CCCl)C(=O)c1ccccc1 | 94.4% | 101% | 98.5% | 91% | 105% | 104% | 103% | 107% | 110% | 91.8%
CC(C)Nc1ccc(Nc2ccc(NC(C)C)cc2)cc1 | 26.2% | 17.8% | 51.6% | 96.3% | 49.5% | 53.2% | 50.7% | 31.6% | 73.4% | 95.5%
COC(=O)[C@]1(C)CCC[C@]2(C)c3ccc(C(C)C)cc3C(=O)[C@@H](Br)[C@@H]12 | 65.6% | 81.1% | 77.9% | 113% | 82.3% | 96.9% | 111% | 95.4% | 98% | 96.7%
O=C(NOC(=O)c1ccccc1)c1ccccc1 | 84.5% | 75.7% | 119% | 109% | 105% | 109% | 107% | 115% | 83.5% | 93.7%
CC(C)=C1C=C2CC[C@@H]3[C@](C)(CCC[C@@]3(C)C(=O)O)[C@H]2CC1 | 99% | 107% | 100% | 96.8% | 94.4% | 105% | 103% | 98.9% | 110% | 100%
CCN(CC)CCNC(Cc1ccccc1)c1ccc(OCc2ccccc2)cc1 (stereo not given) | 24.7% | 34.8% | 79.7% | 56.2% | 66.7% | 83.1% | 57.7% | 95.4% | 70.8% | 76.1%
CCOC(=O)C1(C)CCCC1N (stereo not given) | 90.1% | 109% | 106% | 106% | 99.2% | 131% | 104% | 104% | 98.5% | 116%
CCNc1nnnn1CC | 108% | 107% | 113% | 115% | 110% | 109% | 115% | 109% | 102% | 110%
CC(C)c1ccc(Nc2n[nH]c(=S)s2)cc1 | 101% | 108% | 102% | 119% | 104% | 106% | 106% | 98.9% | 116% | 102%
O=[N+]([O-])c1ccc(N2CCN(Cc3ccccc3)CC2)c2c1no[n+]2[O-] | -47.7% (active) | -15.1% (active) | 0.836% (active) | 26.5% | -50.2% (active) | 58.4% | -42% (active) | -53.7% (active) | 30.5% | 24.5%
CCOc1ccc(Nc2nc3c(s2)C(=O)c2ccccc2C3=O)cc1 | 46.6% | 51% | 68.4% | 112% | 65.5% | 103% | 82.2% | 53.9% | 96.8% | 75.2%
CC(=O)C1Cc2ccccc2C1=O (stereo not given) | 108% | 117% | 119% | 101% | 104% | 96.1% | 116% | 112% | 103% | 104%
CCN1CCCC(Nc2cc(C)nc(/N=C(/N)Nc3ccc(Cl)c(Cl)c3)n2)C1 (stereo not given) | -60.3% (active) | -31.6% (active) | -21.5% (active) | 13% | -17.3% (active) | 6.57% (active) | 14.5% | -49% (active) | -37.8% (active) | 17.2%
O=C(C[P+](c1ccccc1)(c1ccccc1)c1ccccc1)c1ccccc1 | 90.4% | 92.6% | 95.9% | 89.6% | 83.9% | 104% | 89.5% | 93.8% | 96.9% | 82.8%
COc1cc(OC)c(/C=C/c2c3ccccc3cc[n+]2C)c(OC)c1 | -18.2% (active) | 6.51% (active) | 5.21% (active) | 56.5% | 24.9% | 35% | 13.2% | 5.9% (active) | 46.3% | 96.6%
CC1(C)OC2C(COC(c3ccccc3)(c3ccccc3)c3ccccc3)OC(c3c[nH]c4c(N)ncnc34)C2O1 (stereo not given) | 28.3% | 27.4% | 56.1% | 82.9% | 50.1% | 70% | 75.5% | 53.8% | 77.5% | 86.9%
O=C(O)c1ccc2c(c1)C(=O)c1ccccc1C2=O | 86.4% | 102% | 98.9% | 101% | 96.7% | 98.8% | 116% | 99.3% | 95.6% | 105%
O=C(Nc1ccc(Cl)c(Cl)c1)OCc1ccco1 | 25.7% | 51.3% | 47.1% | 76.5% | 64% | 83.3% | 52.7% | 47% | 20.5% | 34.4%
O=C(Cc1ccccc1)C(F)(F)F | 94.7% | 106% | 103% | 99.5% | 106% | 101% | 101% | 101% | 111% | 104%
CCCCCCCCCCCCCCCCSC(=NCC)NCC | -43.3% (active) | -43.3% (active) | -15.4% (active) | 44.5% | 2% (active) | 72.1% | -89.3% (active) | -18.1% (active) | 66.1% | 25.4%
COc1ccc(C(Cn2ccnc2)Sc2ccc(Cl)c(Cl)c2)cc1 (stereo not given) | 97.4% | 50.7% | 91% | 91.3% | 79.6% | 86.4% | 59.3% | 89.7% | 112% | 69.1%
